Compounds with a hit are over-represented: about 3.7% of the library has one in this group of screens.
Kir21 inh: Kir2.1 (mouse) channel inhibition; P35561; HEK293-Kir2.1, FluxOR thallium flux fluorescence; hits give low values; B-score at 10 µM; 310,000 compounds, 0.85% hits; AID 1672;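 active means fluorescence ratio B-score at or below minus 3 SD of library scores, with starting-brightness B-score within 2 SD, cut at about -4.2 in these data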;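 further: channel flux triggered by added potassium and thallium sulfate stimulus; B-score of peak minus minimum fluorescence over baseline after thallium stimulus; more negative B-score means stronger Kir2.1 block with less thallium influx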
Target sequence (P35561 whole entry, looked up): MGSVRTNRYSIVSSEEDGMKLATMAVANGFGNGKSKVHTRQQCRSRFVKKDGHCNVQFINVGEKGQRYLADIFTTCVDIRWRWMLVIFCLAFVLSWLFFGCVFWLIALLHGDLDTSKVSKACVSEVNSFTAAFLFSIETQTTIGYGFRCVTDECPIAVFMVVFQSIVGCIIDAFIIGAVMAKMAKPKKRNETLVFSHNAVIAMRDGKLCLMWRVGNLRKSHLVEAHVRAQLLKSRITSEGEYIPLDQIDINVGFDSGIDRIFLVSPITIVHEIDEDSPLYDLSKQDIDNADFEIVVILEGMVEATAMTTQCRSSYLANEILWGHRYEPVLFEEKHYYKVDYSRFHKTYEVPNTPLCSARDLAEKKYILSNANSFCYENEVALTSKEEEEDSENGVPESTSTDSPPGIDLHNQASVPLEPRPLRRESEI
TMEM16A inh: blocks the mouse calcium-activated chloride channel TMEM16A | HEK293 TMEM16A/YFP iodide influx fluorescence, ionomycin | 310,000 compounds, 1.2% hits | normalized B-score (activity score, 25-100; higher = stronger inhibition) at 10 µM;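 active means ratio plate-corrected score three or more library SD toward inhibition, starting fluorescence score within five deviations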;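 further: score derived from kinetic fluorescence span divided by baseline fluorescence per well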
GPR7 antagonist: blocks human GPR7 receptor signaling; 290,000 compounds, 1.1% hits; GPR7-expressing cells, fluorescence antagonist assay; inhibition, % at 4.4 µM; AID 1861; P48145; in the data active means inhibition above about 16%, passing the limit was not always enough;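 further: cells stimulated with the agonist NPW; 0% = agonist with vehicle and 100% = vehicle without agonist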
ANO1 activ: activates or potentiates the mouse TMEM16A chloride channel; 340,000 compounds, 0.3% hits; B-score at 10 µM; HEK293 TMEM16A/YFP-H148Q/I152L, iodide quench fluorescence; hits give low values; AID 623877;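 active means fluorescence-ratio B-score plate-corrected deviation score at least 3 library SD below zero, with starting fluorescence score within 5 deviations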;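 further: channel opened by trigger with iodide after compound preincubation; score built on the fluorescence ratio of max minus min over baseline; more negative score means more quench and so TMEM16A activation or potentiation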
CHT allo act: allosterically activates the human high affinity choline transporter | Q9GZV3 | CHT-expressing cells, membrane potential dye, choline EC20; hits give high values; LV-AA mutant CHT in HEK293 cells | B-score at 10 µM | 310,000 compounds, 0.49% hits;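 active means initial fluorescence not abnormally high and integrated response B-score, plate-corrected, over 3 SD above library mean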
CHT block: inhibits the human high affinity choline transporter | Q9GZV3 | CHT-expressing cells, membrane potential dye, choline response; hits give low values | B-score at 10 µM | 310,000 compounds, 0.86% hits;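 active means B-score over 3 SD under the library average, and starting fluorescence ratio not unusually high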;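 further: choline stimulus applied at its EC90 after an EC20 pre-addition; B-score computed on integrated fluorescence ratio after choline addition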
GPR7 antag conf: human GPR7 antagonism, confirmation assay. GPR7-expressing cells, calcium fluorescence antagonist mode. 2,400 compounds, 52% hits. inhibition, % at 4.4 µM. shares compounds with GPR7 antagonist; in the data active means inhibition above about 24%;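 further: stimulated with the GPR7 agonist NPW; 0% = agonist plus vehicle and 100% = vehicle alone without agonist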
MCHR1 antag: MCHR1 (human) antagonism in GPR7 counter-screen | shares compounds with GPR7 antagonist | MCHR1-expressing cells, fluorescence antagonist assay | inhibition, % at 4.4 µM | 2,400 compounds, 62% hits; in the data active means inhibition above about 22%;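 further: 0% = vehicle with agonist and 100% = vehicle without agonist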
CHT act confirm: confirmation of human choline transporter (CHT) activators; shares compounds with CHT allo act; CHT-expressing cells, membrane potential dye fluorescence (FDSS); % of choline EC20–EC90 response window; HEK293 expressing CHT LV-AA mutant; choline added at its EC20; activation, % at 10 µM; 2,500 compounds, 91% hits;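 active means primary screen active, with duplicate mean activation above negative control mean plus 3 SD, cut at about 11% in these data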
HEK293 MP dye: CHT activator counter-screen hit in parental HEK293 cells; 2,500 compounds, 62% hits; shares compounds with CHT allo act; AID 623908; membrane potential dye fluorescence (FDSS); measured after EC20 choline addition; ratio readout change at 10 µM, hits read low;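 active means duplicate-averaged ratio beyond 3 SD from buffer wells, up or down, though filed actives are nearly all decreases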
* marks the source's active call; other numbers are inactive results; i = inactive; . = not tested or not shown.

SMILES	Kir21 inh	TMEM16A inh	GPR7 antagonist	ANO1 activ	CHT allo act	CHT block	GPR7 antag conf	MCHR1 antag	CHT act confirm	HEK293 MP dye
Cc1cc(Cl)ccc1OC(C)C(=O)Nc1ccc(S(=O)(=O)N2CCOCC2)cc1 (stereo not given)	-2.1	i	35*	i	i	i	24	26*	.	.
CCOC1=C/C(=C/c2c(N)n3nc(CC(=O)N4CCCC4)sc3nc2=O)C=CC1=O	-0.52	i	-9	i	i	i	.	.	.	.
CCN1C(=NCc2cccc(Cl)c2)N[C@@H](c2cccc(F)c2)C(C(=O)OC)=C1C	-4.5*	i	33*	i	i	i	58*	30*	1	i
COc1ccccc1C1CC(c2ccc(Cl)cc2)Nc2ncnn21 (stereo not given)	-3.3	i	.	i	i	i	.	15	30*	i
COC(=O)C1=C(C)N(Cc2ccccc2)C(=NCC(C)C)N[C@H]1c1ccccc1	-8.2*	i	47*	.	i	i	50*	40*	35*	i
CCc1ccc(N(C(=O)c2ccco2)C(C(=O)NC2CCCC2)c2cccnc2)cc1 (stereo not given)	-0.05	i	8	i	i	i	.	.	.	.
C=C1CCN(CC(=O)OC)S(=O)(=O)c2ccccc21	-0.34	i	.	i	i	i	.	.	.	.
S=c1[nH]nc(-c2ccco2)n1/N=C/c1cccc(Cl)c1	1.7	i	-14	i	i	i	.	.	.	.
CC(=O)Nc1ccc(NC(=O)CSc2nnc(-c3ccc4c(c3)OCO4)o2)cc1	.	.	.	i	.	.	.	.	.	.
CC1CCN(CCCNC(=O)c2ccc(CSCc3cccc(Cl)c3)o2)CC1	-6.7*	i	22*	i	8.3*	i	17	13	49*	-35*
CC(=O)NNC(=O)c1csc(-c2csc(C)n2)n1	0.57	i	-5	i	i	i	.	.	.	.
CC(c1ccccc1)C(Cc1nc2ccccc2[nH]1)c1nc2ccccc2[nH]1 (stereo not given)	-1.1	i	-5	.	i	i	.	.	.	.
CCCN(CC(=O)Nc1ccccc1C)C(=O)c1cccc(S(=O)(=O)N2CCc3ccccc3C2)c1	-1.2	i	30*	i	6.9*	i	28*	55*	6	i
COC(=O)COc1ccc(-c2ccccc2)cc1C=O	0.27	i	31*	i	20*	i	17	38*	6	i
O=C(NCCO)C1(c2ccccc2)CCCC1	0.14	i	4	i	i	i	.	.	.	.
NS(=O)(=O)c1cccc(NC(=O)COC(=O)CC2CC3CCC2C3)c1 (stereo not given)	-0.37	i	36*	i	i	i	-6	-6	.	.
O=C(NCc1ccccc1Cl)C1CCC(CNc2c(N3CCOCC3)c(=O)c2=O)CC1 (stereo not given)	-1.2	i	-9	i	i	i	.	.	.	.
O=C(N/N=C\c1cn(-c2ccccc2)nc1-c1ccccc1)c1ccc(Br)o1	1.9	i	-8	i	i	i	.	.	.	.
CCOC(=O)c1c(CSCc2ccccc2)oc2ccc(O)c(CN(C)C)c12	-2.8	i	40*	i	11*	i	40*	68*	25*	i
O=S(=O)(NCCc1ccc(Cl)cc1)c1cccc2cccnc12	-2.3	i	-3	i	i	i	.	.	.	.
Cn1cnc2c1c(=O)n(Cc1cccc(F)c1)c(=O)n2C	-0.2	i	-19	i	i	i	.	.	.	.
O=C(NC1CCCC1)C(c1ccsc1)N(Cc1ccco1)C(=O)Cc1cccs1 (stereo not given)	0.01	i	44*	i	7.4*	i	43*	31*	33*	i
COCCCNCCCOc1ccc(Cl)cc1Br	-1.6	i	1	i	i	i	.	.	.	.
O=C(C1CC1)N1CCN(c2nc3ccccc3s2)CC1	0.05	i	2	i	i	i	.	.	.	.
O=C1c2cccc([N+](=O)[O-])c2C(=O)N1CCO	-0.28	i	-1	i	i	i	.	.	.	.
SMILES	Kir21 inh	TMEM16A inh	GPR7 antagonist	ANO1 activ	CHT allo act	CHT block	GPR7 antag conf	MCHR1 antag	CHT act confirm	HEK293 MP dye
CSc1ccccc1C(=O)N(C)C(c1ccccc1)c1ccccc1	-2.3	i	22*	i	i	i	15	61*	45*	i
O=C(Cc1cccs1)N(Cc1ccco1)C1(C(=O)NC2CCCC2)CCCCC1	-2.4	i	46*	i	10*	i	53*	45*	41*	i
CCCCCCCCCCOC(=O)Cn1c(COc2ccccc2OC)[n+](C)c2ccccc21	-17*	100*	53*	-5.8*	19*	i	98*	107*	91*	-37*
CC1CCC(C(C)C)C(OC(=O)C[n+]2cc(-c3ccc(Cl)cc3)n3c2CCC3)C1 (stereo not given)	-1.9	i	28*	i	14*	i	38*	51*	83*	i
COc1ccc(C(CCNCc2ccc(OC)c(OC)c2)c2ccc(F)cc2)cc1 (stereo not given)	-4.5*	i	31*	i	7.4*	i	52*	80*	28*	i
c1coc(CNc2nc3ccccc3n2CCN2CCOCC2)c1	-0.02	i	16	i	i	i	.	.	.	.
O=c1c2ccccc2n(CC(O)CN2CCOCC2)c2ccccc12 (stereo not given)	0.67	i	42*	i	i	i	1	0	11*	i
O=C(c1ccccc1-c1ccccc1)N1CCN(c2ccccn2)CC1	-1.2	i	27*	i	i	i	23	24*	38*	i
COc1ccc2nc(C)cc(N3CCOCC3)c2c1	-0.61	i	22*	i	i	i	-11	-6	68*	-81*

High-throughput results deposited in PubChem by several laboratories.
